VLA-4 allo ag = allosterically activates the human VLA-4 integrin | P13612 | Jurkat cells, LDV-FITC binding, flow cytometry | activation, % at 10 µM (by protocol) | 24,000 tested, under 10 active | AID 528;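 active = fluorescent ligand binding to cells raised by more than 40% of the manganese-induced maximum; inconclusive = compound's own fluorescence above 85% of the ligand control signal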;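 note: 0% = ligand binding without compound and 100% = manganese-stimulated maximal binding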
FPR binder = human FPR ligand, with FPRL1 counter-screen | FPR-expressing cells, fluorescent ligand binding, flow cytometry | inhibition, % (test concentration not listed) | AID 440 | 24,000 compounds, 0.74% hits;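 note: 0% = buffer wells and 100% = receptor blocker peptide wells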
Target sequence (P21462 whole entry, looked up): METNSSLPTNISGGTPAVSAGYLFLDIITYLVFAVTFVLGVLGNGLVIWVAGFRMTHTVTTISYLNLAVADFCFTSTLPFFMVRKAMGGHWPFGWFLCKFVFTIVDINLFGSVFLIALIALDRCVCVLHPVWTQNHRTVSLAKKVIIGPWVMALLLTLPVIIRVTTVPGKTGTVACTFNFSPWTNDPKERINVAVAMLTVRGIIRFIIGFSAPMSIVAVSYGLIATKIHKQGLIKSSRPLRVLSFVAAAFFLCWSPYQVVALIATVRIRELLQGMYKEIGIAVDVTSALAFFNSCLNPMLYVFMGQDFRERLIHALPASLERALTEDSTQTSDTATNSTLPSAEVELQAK
VLA-4 antagonist = blocks LDV-FITC ligand binding to Mn2+-activated human VLA-4 integrin. P13612. Jurkat cells, LDV-FITC binding with Mn2+, flow cytometry; 100% = Mn2+-driven binding gain fully reversed. inhibition, % at 10 µM (by protocol). 24,000 compounds, 0.2% hits. AID 529;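 active = inhibition above 50%; inconclusive = compound itself fluorescent, judged against control cell fluorescence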;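 note: 0% = Mn2+ stimulated cells lacking compound and 100% = ligand binding without Mn2+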
Autofluor Jurkat = counter-screen for VLA-4 integrin: compound autofluorescence in Jurkat cells | AID 576 | flow cytometry; stronger effect = higher value; 1 = vehicle-only cell background | fluorescence ratio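 (tested at 10 µM compound in the well)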 | 24,000 compounds, 0.61% hits;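 active = fluorescence ratio above 2.44, which is 1 plus 3 SD of all ratios; inconclusive = signal too bright to measure linearly, ratio around 10 or more; inactive = fluorescence ratio below 2.44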;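 note: green fluorescence of cells measured with 488 nm excitation and 530 nm emission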
FPRL1 ligand = binds the human formylpeptide receptor-like-1 FPRL1 | FPRL1-expressing cells, fluorescent ligand binding inhibition, flow cytometry | inhibition, % (concentration not given with the values) | P25090 | 24,000 compounds, 0.3% hits;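 note: 0% = buffer alone and 100% = receptor blocker peptide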
The depositor's hits bear a star; ? = inconclusive; · = no result given. In the library only some 1.8% were active in any assay of this set; here they are far more common. Cut-off read from the data, not from the text of the source, unless noted: active = inhibition above about 30%; inconclusive = no clear call, values can overlap the other calls; inactive = below that.

SMILES	VLA-4 allo ag	FPR binder	VLA-4 antagonist	Autofluor Jurkat	FPRL1 ligand
CCCOC(=O)CSc1nc(N)c(C#N)c(CC)c1C#N	6	5	-6	1	-3
COc1ccc(S(=O)(=O)N2CCN(CC(=O)Nc3cc(C(F)(F)F)ccc3Cl)CC2)cc1	8	-3	13	0.96	-4
CC(=O)NC1(C(F)(F)F)C(=O)NC(C)=C1C#N (stereo not given)	-4	-6	-7	1.1	-2
CN1C(=O)C(C(=O)NC(C)(C)C)C2c3ccccc3OC13CCCCC23 (stereo not given)	0	4	-9	1	0
Cc1c(C(=O)N2CCN(c3ccc(F)cc3)CC2)sc2nc(-c3ccccc3)cn12	-9	-2	30	1.1	-14
CCOC(=O)c1c(C)oc2c1c(/C=N/c1ccccn1)c(O)c1ccccc12	?	·	?	8.9*	·
COc1cc(C2NC(C(=O)O)CS2)ccc1OCc1ccccc1C#N (stereo not given)	4	-4	0	0.98	-3
CCCCC1C(=O)N(c2ccccc2)N(c2ccccc2)C1=O	-43	50*	80*	0.97	0
CC(=O)c1ccc(OCC(O)CN2CCN(c3ccccn3)CC2)cc1 (stereo not given)	2	-9	-24	0.99	-5
O=c1c[n+]([O-])c2ccccc2n1OCc1ccccn1	?	-4	?	1.7	5
CCCCCNC(=O)CCCCn1c(=O)[nH]c2cc(OCC)c(OCC)cc2c1=O	-10	-2	78*	1	-11
CCOc1ccc(C(CC(=O)O)NC(=O)C23CC4CC(CC(C4)C2)C3)cc1 (stereo not given)	-20	·	111*	1	·
CC(C)(C)n1nc2c(c1NC(=O)c1cccc(C(F)(F)F)c1)CS(=O)C2 (stereo not given)	4	8	-25	1	10
C=CCN(c1ccccc1)S(=O)(=O)c1ccc2c(c1)oc(=O)n2C	?	-9	?	2.5*	-14
CCN(CCCc1ccccc1)CCCc1ccccc1	6	54*	-22	0.98	1
COc1ccc(-c2c(C)oc3c(CN4CCN(CCO)CC4)c(O)ccc3c2=O)cc1OC	·	31*	·	·	28
CCOC(=O)Cc1cc(=O)n2[nH]c(C)c(-c3ccc(Cl)cc3)c2n1	·	54*	·	·	1
CCOc1ccc(/C(O)=C2/C(=O)C(=O)N(CC3CCCO3)C2c2ccco2)cc1 (stereo not given)	·	48*	·	·	26
COc1ccccc1NS(=O)(=O)c1ccc(Br)s1	-1	2	-4	1.1	-9
Cc1ccc(C2C3CSCC=C3C(C#N)=C(N)C2(C#N)C#N)cc1 (stereo not given)	?	-4	?	8.8*	-25
O=C(Cc1ccc(-n2cccc2)cc1)N1CCc2ccccc21	?	-1	?	4.9*	3
O=C(NCCN1CCOCC1)NC1(C(F)(F)F)Oc2ccc(Cl)cc2O1 (stereo not given)	2	66*	2	1	-7
COc1ccc(-c2cc3nc(C)cc(C)n3n2)c(OC)c1	0	7	-12	0.99	3
CCOC(=O)C1=C(C)Nc2nnnn2C1c1c[nH]c2ccccc12 (stereo not given)	6	3	-18	1.1	-5
COc1cccc(OC)c1/C(O)=C(\C#N)c1nc2ccccc2[nH]1	0	32*	-21	1.2	12
SMILES	VLA-4 allo ag	FPR binder	VLA-4 antagonist	Autofluor Jurkat	FPRL1 ligand
O=C(Nc1ccncc1)C1CCCN(S(=O)(=O)c2cccc3cccnc23)C1 (stereo not given)	4	-4	-3	0.97	-2
CCOC(=O)c1c(C)oc2ccc(O)c(CN(C)C)c12	2	-3	-20	0.97	-2
COc1cccc(-c2nc(CS(=O)(=O)CC(=O)NCCCN3CCc4ccccc4C3)c(C)o2)c1	1	-9	9	1.1	-5
Cc1ccc(C2C3=C(CCCC3=O)Nc3nc(SCC(=O)NCc4ccco4)[nH]c(=O)c32)cc1 (stereo not given)	2	10	-3	1	8
COc1cc(C2C(C(=O)c3ccco3)=C(O)C(=O)N2CCc2ccccc2)ccc1O (stereo not given)	·	63*	·	·	-2
Cc1cc(C)cc(-n2nnc(C(=O)NCc3ccccc3Cl)c2N)c1	?	-1	?	2.8*	8
COc1cc(C2C(C(=O)c3ccco3)=C(O)C(=O)N2Cc2cccnc2)cc(OC)c1OC (stereo not given)	·	-1	·	·	2
CN(C)CCCOC(=O)CCc1ccccc1	1	-4	-17	1	1
Cc1ccc(N2CCN(C(=S)c3ccc(N(C)C)cc3)CC2)cc1	?	-6	?	3.5*	-6
CCCSc1nnc2nc3c(nn12)c1ccccc1n3C	-1	-4	-10	1	5
COC(=O)c1ccc2c(c1)N(Cc1nc(-c3ccc(Cl)cc3)oc1C)C(=O)C1CCCN21 (stereo not given)	6	0	15	1.1	-5
CCOc1cc(C2C(C(=O)c3ccc(C)o3)=C(O)C(=O)N2CCc2ccccc2)ccc1O (stereo not given)	·	90*	·	·	-9
CC(=O)c1c(C)nc(-c2ccc(Cl)cc2)nc1N=CN(C)C	?	-15	?	3.2*	-12
CCOC(=O)Cn1c(=O)oc2cc(S(=O)(=O)NCc3cccs3)ccc21	?	-17	?	1.4	-1
COC(=O)c1ccc2c(c1)NC(=O)C(N1CCCC1)S2 (stereo not given)	?	-17	?	5*	-12
CC(C)(C)NC(=O)C1CCCN(S(=O)(=O)c2cccc3cccnc23)C1 (stereo not given)	1	35*	-17	1	27
O=c1ccc2cc3c([nH]c4ccc(Br)cc43)oc-2c1O	?	-20	?	6.6*	0
CCOC(=O)C1CCN(Cc2ccc(C(=O)OC)cc2)CC1	4	48*	-17	1.1	55*
O=C(N1CCN(Cc2ccccc2)CC1)C12CC3CC(CC(C3)C1)C2	-8	6	-2	0.94	-5
Cc1oc2cc(O)cc(O)c2c(=O)c1-c1ccc2c(c1)OCCCO2	·	31*	·	·	23
CC(C(=O)Nc1ccccc1-c1ccccc1)N1CCN(C(=O)c2ccco2)CC1 (stereo not given)	6	3	-14	0.99	-6
CCc1ccc(CNC(=O)CN2C(=O)COc3ccccc32)cc1	-3	-6	52*	1.1	0
CCCOc1ccc(C(CC(=O)O)NS(=O)(=O)c2ccc(NC(C)=O)cc2)cc1 (stereo not given)	-9	3	45	1.1	-3
CCOC(=O)Cn1c(=O)oc2cc(S(=O)(=O)Nc3c(C)cc(C)cc3C)ccc21	?	-10	?	6*	-6
